Source: paper PMC4336329 (PLoS ONE, 2015)
Hit rate of the full screen: of about 310,000 compounds, about 14,000 (4.5%) showed an effect of 50% or more. Effects have a minus sign here. What follows is part of a selection rich in strong results, with near analogues and random picks from the rest.

Biological target: human ether-à-go-go-related gene (hERG) potassium channel (human, UniProt Q12809)
Assay: primary screen, population patch clamp on CHO cells stably expressing hERG; higher = less effect of the substance
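Further: peak tail current of the secondary pulse compared with the same well before compound.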

human ether-à-go-go-related gene (hERG) potassium channel, sequence (Q12809 whole entry, looked up): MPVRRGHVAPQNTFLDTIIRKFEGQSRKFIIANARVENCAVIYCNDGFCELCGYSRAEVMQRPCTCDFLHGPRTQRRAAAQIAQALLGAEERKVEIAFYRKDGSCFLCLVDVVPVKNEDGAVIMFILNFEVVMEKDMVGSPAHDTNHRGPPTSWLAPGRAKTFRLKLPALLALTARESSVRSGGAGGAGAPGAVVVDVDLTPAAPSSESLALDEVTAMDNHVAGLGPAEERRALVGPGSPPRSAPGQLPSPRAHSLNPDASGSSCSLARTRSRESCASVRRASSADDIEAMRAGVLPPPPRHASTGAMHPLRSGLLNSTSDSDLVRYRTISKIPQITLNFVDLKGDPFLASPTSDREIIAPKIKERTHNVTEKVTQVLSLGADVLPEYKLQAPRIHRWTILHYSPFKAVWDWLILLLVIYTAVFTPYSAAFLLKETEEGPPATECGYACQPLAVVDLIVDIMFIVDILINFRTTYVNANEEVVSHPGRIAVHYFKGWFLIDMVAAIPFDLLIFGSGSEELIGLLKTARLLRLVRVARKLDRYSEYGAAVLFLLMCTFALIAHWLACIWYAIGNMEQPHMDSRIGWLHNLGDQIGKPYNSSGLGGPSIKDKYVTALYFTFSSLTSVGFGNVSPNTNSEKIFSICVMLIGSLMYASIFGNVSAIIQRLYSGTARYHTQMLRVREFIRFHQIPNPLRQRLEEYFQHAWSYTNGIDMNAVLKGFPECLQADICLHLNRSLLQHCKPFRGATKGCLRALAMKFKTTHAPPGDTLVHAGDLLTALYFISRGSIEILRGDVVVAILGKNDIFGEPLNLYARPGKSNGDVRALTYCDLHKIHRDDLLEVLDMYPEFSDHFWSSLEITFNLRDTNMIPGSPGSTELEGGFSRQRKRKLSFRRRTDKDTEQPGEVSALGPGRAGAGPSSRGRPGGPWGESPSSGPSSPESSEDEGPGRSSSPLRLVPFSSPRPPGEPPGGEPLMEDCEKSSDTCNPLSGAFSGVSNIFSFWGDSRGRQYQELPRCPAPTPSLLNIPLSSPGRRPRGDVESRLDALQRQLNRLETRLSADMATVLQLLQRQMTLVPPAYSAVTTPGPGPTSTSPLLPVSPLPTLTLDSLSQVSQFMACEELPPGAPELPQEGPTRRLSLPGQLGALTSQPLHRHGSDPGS

SMILES | hERG current change (%, negative = inhibition) at 10uM [%]
Cc1cc(C)n2nc(C(=O)N3CCCC(Nc4ccc(F)c(F)c4)C3)cc2n1 (stereo not drawn) | 5.05
Cc1ccc(/C=N/Nc2ccc(Cl)c(C(=O)O)c2)s1 | 10
O=C(/C=C/c1ccc(Cl)cc1)NC(=S)NN1CCCCC1c1cccnc1 (stereo not drawn) | -67
CCCCCCC(O)(CCN1CCCCC1)c1ccccc1.Cl (stereo not drawn) | -70.3
Cc1cc(C)c2c(N)c(S(=O)(=O)Cc3ccccc3)sc2n1 | -33.3
CCc1cc(C(=O)NNC(=S)Nc2cccc(C)c2)cs1 | 3.09
COc1ccc(C(=O)N(C)CCCC2CCCC2)cc1OC1CCN(C(C)C)CC1 | -68.4
COc1cccc(NC(=O)C2CCC2)c1 | 8.83
O=C(NCc1nc2ccccc2[nH]1)C1=C[C@H](c2ccccc2)C[C@H](OCCCCO)O1 | -36.3
CCC(=O)Nc1cccc(NC(=O)c2ccc(C)cc2Cl)c1 | 34.5
Cc1c(Br)c([N+](=O)[O-])nn1CC(=O)Nc1ccc(C(N)=O)cc1 | -2.84
Cc1cc(C(=O)NC(=S)Nc2cccc(NC(=O)C(C)C)c2)ccc1[N+](=O)[O-] | 3.95
Cc1c(C(=O)NCCSCc2ccco2)cccc1[N+](=O)[O-] | -5.94
CCCN1CCC(=O)N([C@H](CSc2ccc(Br)cc2)Cc2ccccc2)CC1 | -71.2
CC(C)CN=Cc1c(O)c([N+](=O)[O-])cc2oc3c(c12)CCCC3 | 0.113
Cc1ccc(NC(=O)c2c(-c3ccccc3Cl)noc2C)nc1 | 1.56
CC(=O)N1CCN=C1SCc1ccccc1F | 12.6
COC(=O)c1[nH]c2cc(OC)ccc2c1NC(=O)CCN1CCCC(C)(C)C1 | -39.4
O=C(COC(=O)c1ccccc1N1C(=O)C2C3CCC(C3)C2C1=O)c1ccccc1 (stereo not drawn) | 1.28

SMILES | hERG current change (%, negative = inhibition) at 10uM [%]
COC(=O)c1sc(-c2ccc(Cl)cc2)cc1N | -37.1
COc1ccc(COCC(O)CN2CCOCC2)cc1OC.Cl (stereo not drawn) | 20.8
O=C1c2ccccc2C(=O)N1OCCOCCOCCON1C(=O)c2ccccc2C1=O | -29.2
CN(C)c1ccc(/C=C(\NC(=O)c2ccccc2)C(=O)NCCCn2ccnc2)cc1 | -9.78
CCN1CCN(c2ccc(S(=O)(=O)N3CCCCC3)cc2NC(=O)c2cccc(NC(C)=O)c2)CC1 | -71.3
Cc1nn(-c2ccccc2)c(N2CCCC2)c1/C=N/NC(=O)c1ccccc1O | -2.88
CC(=O)Nc1ccc(OCC(O)CN2C(C)CCCC2C)cc1.Cl (stereo not drawn) | 19.1
COC(=O)C(Cc1ccccc1)NC(=O)c1cc(=O)[nH]c2ccccc12 (stereo not drawn) | 17.6
COC1(OC)N=C(N)C2(C#N)C(c3ccccc3)NC(C)=CC12C#N (stereo not drawn) | 2.16
Cl.OC1(c2ccccc2)CCN(Cc2ccccc2)C2CCCCC21 (stereo not drawn) | -15.6
Fc1ccccc1CSc1nnc2ccc(-c3ccncc3)nn12 | -43.1
COc1ccc(S(=O)(=O)N2CCN3CCCC3C2)cc1 (stereo not drawn) | 22.7
CC(NC(=O)C(C)N1CCN(Cc2ccccc2)CC1)c1ccc(F)cc1 (stereo not drawn) | 5.35
O=C(O)CCCNC(=O)Cc1ccccc1 | 5.08
COc1ccc(OCCOCCN2CCOCC2)cc1 | 5.25
O=C(C1CCC(=O)N(C2CCCC2)C1)N1CCN(c2ccccc2Cl)CC1 (stereo not drawn) | -15.8
O=C(CCCn1c(SCc2cccc([N+](=O)[O-])c2)nc2ccccc2c1=O)NCC1CCCO1 (stereo not drawn) | -59.7
O=C(O)CNC(=O)c1nc(-c2ccccc2)n(-c2ccccc2)n1 | 22.9
CCCCc1ccc(NC(=O)CSc2nc(=O)n(CCN(C)C)c3c2CCC3)cc1 | -56.4

SMILES | hERG current change (%, negative = inhibition) at 10uM [%]
COc1ccc(/C=N\NC(=O)c2ccccc2)cc1COc1ccccc1 | 20.6
Cc1c(C(=O)N2CCCC2)nnn1-c1nonc1N | 8.67
Cn1c(-c2ccccc2)cnc1NCc1ccc(-c2ccccc2)cc1.O=C(O)C(=O)O | -10.4
CCc1nnc(NC(=O)CN2CCN(Cc3cccc(OC)c3)CC2)s1 | -19
COc1cc2ccccc2cc1C(=O)NNC(=O)c1ccccc1O | 7.31
O=C(CNC(=O)c1ccco1)OCc1ccc(C(=O)c2ccccc2)cc1 | -69.2
CCOc1ccccc1CN1CCCC(CNC(=O)Cc2ccc(OC)cc2)C1 (stereo not drawn) | -22.1
COc1ccc(C2=NS(=O)(=O)N(C)C(C(=O)NCc3ccc4c(c3)OCO4)=C2)cc1OC | -34.9
Cc1ccc(-n2nnnc2SCC(=O)N2CCCCC2)cc1 | -3.3
OCCN(CC#CC(O)(c1ccccc1)c1ccccc1)CCO | 5.56
CN(Cc1ccccc1)C(=S)NC(=O)c1cccs1 | 8.32
CCCOc1ccc(C(=O)N2CCN(Cc3ccc4c(c3)OCO4)CC2)cc1 | -67.7
COc1ccccc1NC(=O)C1CCOC1=O (stereo not drawn) | 15.4
CCc1ccc(CN(C)C(=O)c2cc(COc3ccc(-n4cncn4)cc3)on2)cc1 | -42.5
Cc1ccc(Cl)cc1NC(=S)N(CCCN1CCN(C)CC1)Cc1cccs1 | -61.7
COc1cc(NS(=O)(=O)c2ccc(NC(=O)/C(=C\c3ccccc3OC)NC(=O)c3ccccc3)cc2)nc(OC)n1 | 26.5
O=C(Nc1cc(Cl)cc(Cl)c1)N1CCCN(Cc2ccccc2)CC1 | -76.3
COc1ccc(CNC(=O)c2cc(-c3cccs3)on2)cc1 | -2.38
COc1ccc(-c2cnc3n2CCCCC3)cc1 | -33.1
